# Data taken from PubChem BioAssay (NCATS).
# Where “and” joins values, the source holds several entries; their conditions need not be identical. Equal entries are not always repeated. Records with an inconclusive call do not appear. A call without a number means that no potency is given here. More than one record can exist for a structure, and the calls need not agree. Calls of active or inactive are those of the source. Unless noted, the call rests on the fitted dose curve; in most records, active means well fitted curve in the direction sought with a large enough effect; inconclusive means small, poorly fitted or top-dose-only effect, or another doubt; inactive means no such curve, though single readings can be large; an effect the other way counts as inactive or inconclusive.
# Tests used:
# [1] = Primary qHTS for small molecule stabilizers of the endoplasmic reticulum resident proteome: Secreted ER Calcium Modulated Protein (SERCaMP) assay (AID 1508630)
# In short: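 The SH-SY5Y reporter protocol was run at 3 concentrations up to 38.3 uM (primary) or 11 concentrations (follow-up): 16 h compound, 100 nM thapsigargin for 4 h, then extracellular luciferase luminescence.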
# [2] = Primary qHTS for inhibitors of nuclear receptor binding SET domain protein 2 (NSD2) in an isogenic RCH-ACV NSD2 p.E1099K mutant (9B) (AID 1645876); further: nearly all actives have a fitted effect of over 70% in size; further: potency means the concentration at half of the fitted maximal effect
# [3] = Primary qHTS for inhibitors of nuclear receptor binding SET domain protein 2 (NSD2) in an RCH-ACV wild type WT cells (2C) (AID 1645877); further: nearly all actives have a fitted effect of over 70% in size; further: potency means the concentration at half of the fitted maximal effect
# [4] = biological target: Rap guanine nucleotide exchange factor 3 (Homo sapiens) (UniProt O95398); experiment: Confirmatory qHTS for antagonist of cAMP-regulated guanine nucleotide exchange factor 3 (EPAC1) (AID 1645880); further: potency means the concentration at half of the fitted maximal effect; nearly all actives have a fitted effect of over 55% in size
# In short: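 Released BODIPY-GDP fluoresces less than Rap1-bound BODIPY-GDP; the signal is followed at 480/540 nm at 5-min intervals over 30 min, after 5 min at room temperature. Reactions contain 100 nM EPAC1, 250 nM RAP1B-BODIPY-GDP and 50 uM GDP; results are normalized to ATA and DMSO.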
# [5] = biological target: Rap guanine nucleotide exchange factor 3 (Homo sapiens) (UniProt O95398); experiment: Confirmatory qHTS for agonist of cAMP-regulated guanine nucleotide exchange factor 3 (EPAC1) (AID 1645881);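 further: EPAC1 catalysed release of BODIPY-GDP from Rap1B seen as fluorescence loss; nearly all actives have a fitted effect of over 75% in size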
# [6] = biological target: Rap guanine nucleotide exchange factor 4 (Homo sapiens) (UniProt Q8WZA2); experiment: Confirmatory qHTS for agonist of cAMP-regulated guanine nucleotide exchange factor 4 (EPAC2) (AID 1645884);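 further: nucleotide exchange releases bodipy-GDP from Rap1 and this lowers its fluorescence; nearly all actives have a fitted effect of over 65% in size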
# [7] = biological target: Rap guanine nucleotide exchange factor 4 (Homo sapiens) (UniProt Q8WZA2); experiment: Confirmatory qHTS for antagonist of cAMP-regulated guanine nucleotide exchange factor 4 (EPAC2) (AID 1645885); further: nearly all actives have a fitted effect of over 25% in size
# [8] = biological target: Rap guanine nucleotide exchange factor 3 (Homo sapiens) (UniProt O95398); experiment: Counterscreen qHTS for antagonist of cAMP-regulated guanine nucleotide exchange factor 3 (EPAC1) (AID 1645888)
# In short: (§1)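 Rap1B–BODIPY-GDP (250 nM) with 50 uM GDP; compounds pin-transferred to 9.74 nM–152 uM final (activator) or from 7.32 nM upwards (inhibitor). Fluorescence Ex/Em 480/540 nm read at 5 and 30 min, then after adding cAMP or buffer, at room temperature.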
# [9] = biological target: Rap guanine nucleotide exchange factor 3 (Homo sapiens) (UniProt O95398); experiment: Counterscreen qHTS for agonist of cAMP-regulated guanine nucleotide exchange factor 3 (EPAC1) (AID 1645889); further: nearly all actives have a fitted effect of over 40% in size
# In short: as §1
# [10] = biological target: Cytochrome P450 2C9 (Homo sapiens) (UniProt P11712); experiment: Cytochrome P450 family 2 subfamily C member 9 (CYP2C9) small molecule antagonists: luciferase biochemical (cell-free) qHTS assay (AID 1645842; active means well fitted curve in the direction sought with a large enough effect in the repeat runs; an effect the other way counts as inactive or inconclusive; further: nearly all actives have a fitted effect of over 55% in size; further: potency means the concentration at half of the fitted maximal effect)
# In short: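 P450-Glo CYP2C9 system: proluciferin substrate with enzyme in mix containing 0.4% BSA, 10 min at room temperature, then NADPH regeneration solution added and incubated 1 h at 37C. Detection reagent stopped reaction; luminescence read after 20 min as RLU.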
# [11] = biological target: Cytochrome P450 2D6 (Homo sapiens) (UniProt P10635); experiment: Cytochrome P450 family 2 subfamily D member 6 (CYP2D6) small molecule antagonists: luciferase biochemical (cell-free) qHTS assay (AID 1645840; active means well fitted curve in the direction sought with a large enough effect in the repeat runs; an effect the other way counts as inactive or inconclusive; further: potency means the concentration at half of the fitted maximal effect; nearly all actives have a fitted effect of over 55% in size)
# In short: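 P450-Glo CYP2D6 system: proluciferin substrate converted by enzyme to luciferin, read by luminescence proportional to activity. Enzyme-substrate mix with compound 10 min at room temperature, then NADPH regeneration 1 h before detection reagent.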
# [12] = biological target: Catechol O-methyltransferase (Homo sapiens) (UniProt P21964); experiment: Confirmatory Screen for Target Class Profiling of Small Molecule Inhibitors of Methyltransferases (AID 1745852); details: MTase-Glo luminescence, SAH detection, recombinant enzyme; measured here: COMT max response; stronger effect = lower value
# [13] = biological target: Guanidinoacetate N-methyltransferase (Homo sapiens) (UniProt Q14353); experiment: as above; details: MTase-Glo luminescence, SAH detection, recombinant enzyme; activity change, negative = inhibition: at 57.3 µM (top of the series)
# [14] = biological target: Nicotinamide N-methyltransferase (Homo sapiens) (UniProt P40261); experiment: as above; details: MTase-Glo luminescence, SAH detection, recombinant enzyme; measured here: NNMT max response; stronger effect = lower value
# [15] = biological target: Phenylethanolamine N-methyltransferase (Homo sapiens) (UniProt P11086); experiment: as above; details: MTase-Glo luminescence, SAH detection, recombinant enzyme; measured here: PNMT max response; stronger effect = lower value
# Chain of Phenylethanolamine N-methyltransferase (Homo sapiens) (P11086 whole entry, looked up): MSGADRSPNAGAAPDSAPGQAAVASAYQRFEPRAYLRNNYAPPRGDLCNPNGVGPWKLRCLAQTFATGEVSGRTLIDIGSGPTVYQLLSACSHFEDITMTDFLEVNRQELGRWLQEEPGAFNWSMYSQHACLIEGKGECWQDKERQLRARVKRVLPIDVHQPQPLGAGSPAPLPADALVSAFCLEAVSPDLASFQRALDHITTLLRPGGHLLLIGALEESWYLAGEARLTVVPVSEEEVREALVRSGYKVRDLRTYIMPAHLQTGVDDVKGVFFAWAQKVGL
# Chain of Rap guanine nucleotide exchange factor 4 (Homo sapiens) (Q8WZA2 whole entry, looked up): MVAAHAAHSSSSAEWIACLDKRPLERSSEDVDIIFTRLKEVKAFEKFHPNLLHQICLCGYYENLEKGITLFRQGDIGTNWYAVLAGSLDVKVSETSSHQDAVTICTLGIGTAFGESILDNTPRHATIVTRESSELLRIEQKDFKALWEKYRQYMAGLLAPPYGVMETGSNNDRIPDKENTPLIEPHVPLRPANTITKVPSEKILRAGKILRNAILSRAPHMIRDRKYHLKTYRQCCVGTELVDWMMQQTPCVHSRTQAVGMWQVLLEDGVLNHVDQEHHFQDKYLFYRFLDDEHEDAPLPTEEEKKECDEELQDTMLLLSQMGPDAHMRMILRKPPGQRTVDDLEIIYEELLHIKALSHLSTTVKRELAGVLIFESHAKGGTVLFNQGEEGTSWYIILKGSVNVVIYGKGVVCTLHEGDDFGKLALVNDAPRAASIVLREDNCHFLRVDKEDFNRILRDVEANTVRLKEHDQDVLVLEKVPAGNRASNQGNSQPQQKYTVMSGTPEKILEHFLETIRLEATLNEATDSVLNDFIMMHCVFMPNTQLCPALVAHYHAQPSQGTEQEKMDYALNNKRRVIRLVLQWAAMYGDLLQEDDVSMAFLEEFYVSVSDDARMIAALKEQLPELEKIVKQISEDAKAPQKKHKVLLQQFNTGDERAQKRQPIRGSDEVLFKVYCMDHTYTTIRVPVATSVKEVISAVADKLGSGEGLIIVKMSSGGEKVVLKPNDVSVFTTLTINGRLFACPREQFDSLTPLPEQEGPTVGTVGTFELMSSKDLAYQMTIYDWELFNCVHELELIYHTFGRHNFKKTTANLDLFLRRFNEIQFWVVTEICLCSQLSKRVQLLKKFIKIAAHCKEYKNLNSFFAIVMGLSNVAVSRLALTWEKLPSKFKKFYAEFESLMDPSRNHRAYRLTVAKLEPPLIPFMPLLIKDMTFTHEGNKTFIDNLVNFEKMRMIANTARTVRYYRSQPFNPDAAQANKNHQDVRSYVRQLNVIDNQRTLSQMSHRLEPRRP
# Chain of Rap guanine nucleotide exchange factor 3 (Homo sapiens) (O95398 whole entry, looked up): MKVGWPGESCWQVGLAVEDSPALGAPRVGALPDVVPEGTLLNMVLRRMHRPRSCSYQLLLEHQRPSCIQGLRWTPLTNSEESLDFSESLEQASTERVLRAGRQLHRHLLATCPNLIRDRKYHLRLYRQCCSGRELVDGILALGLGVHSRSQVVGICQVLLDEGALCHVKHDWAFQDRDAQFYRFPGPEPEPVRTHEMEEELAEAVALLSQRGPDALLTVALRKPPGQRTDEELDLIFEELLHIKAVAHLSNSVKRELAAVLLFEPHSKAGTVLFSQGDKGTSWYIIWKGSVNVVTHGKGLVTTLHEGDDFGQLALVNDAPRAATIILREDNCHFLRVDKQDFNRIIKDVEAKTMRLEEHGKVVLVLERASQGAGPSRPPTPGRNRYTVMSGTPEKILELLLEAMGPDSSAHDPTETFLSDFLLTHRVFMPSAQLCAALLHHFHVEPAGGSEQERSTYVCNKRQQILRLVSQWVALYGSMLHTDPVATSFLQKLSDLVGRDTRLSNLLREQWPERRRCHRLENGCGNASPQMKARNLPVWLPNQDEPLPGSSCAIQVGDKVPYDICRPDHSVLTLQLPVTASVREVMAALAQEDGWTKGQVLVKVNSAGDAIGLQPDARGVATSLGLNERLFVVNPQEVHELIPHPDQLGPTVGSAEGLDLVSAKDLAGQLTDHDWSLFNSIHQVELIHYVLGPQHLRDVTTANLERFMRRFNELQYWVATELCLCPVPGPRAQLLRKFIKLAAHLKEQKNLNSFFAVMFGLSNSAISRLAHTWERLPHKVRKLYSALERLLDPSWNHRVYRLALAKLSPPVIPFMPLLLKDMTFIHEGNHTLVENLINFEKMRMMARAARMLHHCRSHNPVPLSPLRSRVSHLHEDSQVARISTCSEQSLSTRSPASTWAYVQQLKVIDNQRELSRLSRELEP
# Chain of Cytochrome P450 2C9 (Homo sapiens) (P11712 whole entry, looked up): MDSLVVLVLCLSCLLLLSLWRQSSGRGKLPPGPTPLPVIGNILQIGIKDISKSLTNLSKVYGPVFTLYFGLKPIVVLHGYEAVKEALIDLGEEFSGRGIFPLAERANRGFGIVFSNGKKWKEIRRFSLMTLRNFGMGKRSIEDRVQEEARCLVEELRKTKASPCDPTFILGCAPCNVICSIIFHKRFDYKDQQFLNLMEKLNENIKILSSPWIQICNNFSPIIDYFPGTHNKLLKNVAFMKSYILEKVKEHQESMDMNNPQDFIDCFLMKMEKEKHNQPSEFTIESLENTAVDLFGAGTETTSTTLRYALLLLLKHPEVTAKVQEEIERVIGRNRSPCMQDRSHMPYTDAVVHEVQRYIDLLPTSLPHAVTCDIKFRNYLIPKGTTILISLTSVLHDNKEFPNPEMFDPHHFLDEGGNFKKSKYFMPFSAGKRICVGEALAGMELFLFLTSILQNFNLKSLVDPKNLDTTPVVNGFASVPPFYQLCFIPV
# Chain of Catechol O-methyltransferase (Homo sapiens) (P21964 whole entry, looked up): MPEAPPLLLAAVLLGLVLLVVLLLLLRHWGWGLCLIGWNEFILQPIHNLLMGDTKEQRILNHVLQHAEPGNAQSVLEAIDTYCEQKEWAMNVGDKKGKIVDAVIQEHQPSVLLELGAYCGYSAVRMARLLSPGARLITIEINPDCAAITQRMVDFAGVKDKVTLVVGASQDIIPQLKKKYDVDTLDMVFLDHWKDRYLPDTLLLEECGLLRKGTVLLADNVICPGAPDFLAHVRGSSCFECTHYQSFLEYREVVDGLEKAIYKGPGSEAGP
# Chain of Nicotinamide N-methyltransferase (Homo sapiens) (P40261 whole entry, looked up): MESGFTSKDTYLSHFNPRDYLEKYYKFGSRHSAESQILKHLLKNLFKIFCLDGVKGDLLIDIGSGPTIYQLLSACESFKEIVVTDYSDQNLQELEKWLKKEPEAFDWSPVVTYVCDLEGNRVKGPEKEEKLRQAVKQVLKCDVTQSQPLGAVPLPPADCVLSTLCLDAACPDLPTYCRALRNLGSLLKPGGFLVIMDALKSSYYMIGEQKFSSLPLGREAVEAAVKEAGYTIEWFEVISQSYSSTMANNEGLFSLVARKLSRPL
# Chain of Cytochrome P450 2D6 (Homo sapiens) (P10635 whole entry, looked up): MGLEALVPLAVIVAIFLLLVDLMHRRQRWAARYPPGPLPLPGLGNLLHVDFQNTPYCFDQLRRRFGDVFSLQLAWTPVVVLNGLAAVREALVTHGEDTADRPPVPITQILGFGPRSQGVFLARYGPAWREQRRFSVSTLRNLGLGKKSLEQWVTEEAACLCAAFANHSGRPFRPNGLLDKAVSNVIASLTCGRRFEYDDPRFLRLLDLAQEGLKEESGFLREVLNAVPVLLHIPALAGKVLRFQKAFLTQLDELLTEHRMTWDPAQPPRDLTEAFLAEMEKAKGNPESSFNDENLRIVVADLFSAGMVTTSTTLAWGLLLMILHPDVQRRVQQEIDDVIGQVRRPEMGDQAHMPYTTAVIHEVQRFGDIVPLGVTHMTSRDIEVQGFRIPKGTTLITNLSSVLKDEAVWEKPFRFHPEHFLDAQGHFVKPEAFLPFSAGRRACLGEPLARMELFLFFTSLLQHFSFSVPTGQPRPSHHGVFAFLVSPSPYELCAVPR
structure (smiles),measurement,setting,value
CC(C)C[C@@H](N)[C@H](O)C(=O)N[C@H](C(=O)N[C@H](C(=O)N[C@@H](CC(=O)O)C(=O)O)C(C)C)C(C)C,Potency,[1],inactive
same,Potency,[2],inactive
same,Potency,[3],inactive
CN1N=C(N)c2cn([C@@H]3O[C@H](COP(=O)(O)O)[C@@H](O)[C@@H]3O)c3ncnc1c23,Potency,[1],inactive
same,Potency,[2],2.63 µM (active)
CN1c2ccccc2C(=O)N2CCc3c([nH]c4ccccc34)C21 (centres undefined),Potency,[1],inactive
same,Potency,[2],2.09 µM (active)
same,Potency,[3],1.32 µM (active)
CC(C)Oc1cc(Nc2nc(N[C@@H](C)c3ccc(F)cn3)ncc2Cl)[nH]n1,Potency,[1],inactive
same,Potency,[2],7.42 µM (active) and 8.2 µM (active)
COc1nc(C)cnc1NS(=O)(=O)c1cccnc1-c1ccc(-c2nnco2)cc1,Potency,[1],inactive
same,Potency,[2],inactive
O=[N+]([O-])c1ccc(Nc2ccccc2-c2ccccc2)c2nonc12,Potency,[1],inactive
same,Potency,[2],20.9 µM (active)
COC(=O)[C@H](c1ccccc1Cl)N1CCc2sccc2C1,Potency,[1],inactive
same,Potency,[2],inactive
CC[C@H](C=C[C@@H](C)[C@H]1CC[C@H]2[C@@H]3CC=C4C[C@@H](O)CC[C@]4(C)[C@@H]3CC[C@]12C)C(C)C,Potency,[1],inactive
same,Potency,[2],inactive
CCC(=O)NCC[C@@H]1CCc2ccc3c(c21)CCO3,Potency,[1],inactive
same,Potency,[2],inactive
same,Potency,[3],inactive
COc1ccc(CCN(C)CCCOc2ccc(S(=O)(=O)c3[nH]c4ccccc4c3C(C)C)cc2)cc1OC,Potency,[1],inactive
same,Potency,[2],13.2 µM (active)
same,Potency,[3],16.6 µM (active)
CCN(CC)CCCCNc1nc2cc(Cl)c(Cl)cc2nc1-c1ccc(-c2cccs2)s1,Potency,[1],inactive
same,Potency,[2],7.42 µM (active)
same,Potency,[3],7.42 µM (active)
N#Cc1ccc(Oc2ccc3c(c2)COB3O)cc1,Potency,[1],inactive
same,Potency,[2],5.9 µM (active)
O=C1CN2Cc3c(ccc(Cl)c3Cl)N=C2N1,Potency,[1],inactive
same,Potency,[2],inactive
same,Potency,[3],inactive
CC1CNc2c(cccc2S(=O)(=O)N[C@@H](CCCN=C(N)N)C(=O)N2CC[C@@H](C)C[C@@H]2C(=O)O)C1 (some centres undefined),Potency,[1],inactive
same,Potency,[2],inactive
same,Potency,[3],inactive
CC[C@@H]([C@H](C)O)n1ncn(-c2ccc(N3CCN(c4ccc(OCC5CO[C@@](Cn6cncn6)(c6ccc(F)cc6F)C5)cc4)CC3)cc2)c1=O (some centres undefined),Potency,[1],inactive
same,Potency,[2],inactive
same,Potency,[3],inactive
Cc1ccc(S(=O)(=O)Nc2nc3ccccc3nc2Nc2ccc3nsnc3c2)cc1,Potency,[1],inactive
same,Potency,[2],inactive
same,Potency,[3],14.6 µM (active) and inactive
Cc1ccc(NC(=O)c2ccc(CN3CCN(C)CC3)cc2)cc1Nc1nc(-c2cccnc2)cs1,Potency,[1],inactive
same,Potency,[2],14.6 µM (active) and 14.8 µM (active)
same,Potency,[3],18.4 µM (active) and 14.8 µM (active)
NC1(C(=O)N[C@@H](CCO)c2ccc(Cl)cc2)CCN(c2ncnc3[nH]ccc23)CC1,Potency,[1],inactive
same,Potency,[2],0.817 µM (active)
COc1c(C)cnc(Cn2cnc3c(Cl)nc(N)nc32)c1C,Potency,[1],inactive
same,Potency,[2],0.235 µM (active)
same,Potency,[3],0.263 µM (active)
COc1cc2ncn(-c3cc(OCc4ccccc4S(C)(=O)=O)c(C#N)s3)c2cc1OC,Potency,[1],inactive
same,Potency,[2],inactive
O=c1cc(-c2ccc(O)c(O)c2)oc2cc(O)cc(O)c12,Potency,[4],6.27 µM (active) and 5.77 µM (active) and 7.57 µM (active)
same,Potency,[5],inactive
same,Potency,[6],inactive
same,Potency,[7],inactive
same,outcome,[8],inactive
same,outcome,[9],inactive
N#CC(c1ccnc(NCCc2cccnc2)n1)c1nc2ccccc2s1 (centres undefined),Potency,[2],14.8 µM (active)
same,Potency,[3],14.8 µM (active)
Nc1ccn([C@@H]2O[C@H](CO)[C@@H](O)[C@H]2O)c(=O)n1,Potency,[1],inactive
same,Potency,[3],inactive
COc1ccc2c(c1)c(C1=C(c3c[nH]c4ccccc34)C(=O)NC1=O)cn2CCCN(C)C,Potency,[2],7.42 µM (active)
same,Potency,[3],6.61 µM (active)
CC1=C(C(=O)Nc2cc3cn[nH]c3cc2F)C(c2ccc(C(F)(F)F)cc2)CC(=O)N1 (centres undefined),Potency,[10],19 µM (active)
CC(C)(CO)[C@@H](O)C(=O)NCCC(=O)O,Potency,[2],inactive
Cc1cccc(-c2[nH]c(C(C)(C)C)nc2-c2ccc3c(c2)OCO3)n1,Potency,[2],4.61 µM (active) and 4.17 µM (active)
same,Potency,[3],4.11 µM (active) and 4.17 µM (active)
CCCCCCCCCCCCCC(=O)N[C@H](CO)[C@H](O)c1ccc([N+](=O)[O-])cc1,Potency,[1],inactive
same,Potency,[3],inactive
N#Cc1c(N(CC(=O)O)CC(=O)O)sc(C(=O)O)c1CC(=O)O,Potency,[2],inactive
same,Potency,[3],inactive
c1cc(OCCN2CCCCC2)cc(-c2n[nH]c3ccc(-c4ncn[nH]4)cc23)c1,Potency,[11],15.1 µM (active)
same,Potency,[10],inactive
same,Potency,[2],16.6 µM (active)
same,Potency,[3],13.2 µM (active)
same,activity,[12],-3.59%
same,"activity change, negative = inhibition",[13],2.7%
same,activity,[14],-12.9%
same,activity,[15],-6.71%
